Results from article PMC7862700, “An all-to-all approach to the identification of sequence-specific readers for epigenetic DNA modifications on cytosine”.

Assays:
Experiment in all cases: DAPPL (digital affinity profiling via proximity ligation, sequencing); 10 mM Tris-HCl pH 7.5, 50 mM NaCl, 1 mM DTT, 4% glycerol, room temperature, 30 min; GST-TFs on glutathione beads, 16-mer random dsDNA library, 0.1% formaldehyde crosslink after washing; high values mean tight binding
Details in all cases: protein: recombinant; tags: N-terminal GST; dsDNA, one strand shown
[1] = biological target: T1, FLI1 (Homo sapiens, UniProt Q01543 1-452)
T1 sequence: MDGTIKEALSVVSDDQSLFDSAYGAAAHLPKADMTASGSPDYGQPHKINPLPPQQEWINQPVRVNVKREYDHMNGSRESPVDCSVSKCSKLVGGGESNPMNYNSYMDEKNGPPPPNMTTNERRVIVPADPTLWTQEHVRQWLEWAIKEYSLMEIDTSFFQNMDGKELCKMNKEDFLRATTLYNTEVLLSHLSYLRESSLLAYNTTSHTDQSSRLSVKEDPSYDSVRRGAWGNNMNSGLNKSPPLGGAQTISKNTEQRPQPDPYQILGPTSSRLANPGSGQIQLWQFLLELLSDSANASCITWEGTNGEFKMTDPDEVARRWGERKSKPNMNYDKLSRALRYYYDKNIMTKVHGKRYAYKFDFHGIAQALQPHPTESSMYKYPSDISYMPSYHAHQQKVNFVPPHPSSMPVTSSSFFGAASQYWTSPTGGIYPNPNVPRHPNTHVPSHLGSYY
Outline: (§1)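 Sequencing on an Illumina NextSeq500 followed washing, crosslinking with 0.1% formaldehyde, proximity ligation (BsaI/T4 ligase, 1 h, 37 °C) and PCR amplification of pools that had been incubated for 30 min at room temperature with 200 nmole of a random double-stranded 16-mer DNA library in Tris/NaCl/DTT/glycerol buffer. Each pool held DNA-barcoded human transcription factors, expressed in yeast as GST fusions and captured on glutathione beads, plus a tag-only sample. Binding signal is a hexamer's read frequency for a factor divided by its frequency in the tag-only sample.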

[2] = biological target: T2, ELK1 (Homo sapiens, UniProt P19419 1-428)
T2 sequence: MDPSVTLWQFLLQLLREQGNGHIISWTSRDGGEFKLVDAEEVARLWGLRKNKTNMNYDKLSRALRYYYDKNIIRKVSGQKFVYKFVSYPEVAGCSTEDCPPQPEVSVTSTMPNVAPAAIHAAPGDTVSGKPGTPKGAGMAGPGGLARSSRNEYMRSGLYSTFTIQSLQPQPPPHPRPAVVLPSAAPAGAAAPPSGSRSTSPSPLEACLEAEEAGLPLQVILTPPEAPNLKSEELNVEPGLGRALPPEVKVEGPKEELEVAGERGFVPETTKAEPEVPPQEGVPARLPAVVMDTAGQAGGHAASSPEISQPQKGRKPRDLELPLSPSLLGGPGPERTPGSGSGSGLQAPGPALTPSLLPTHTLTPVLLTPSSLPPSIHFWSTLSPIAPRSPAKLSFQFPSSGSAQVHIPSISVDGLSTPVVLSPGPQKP
Outline: as §1

[3] = biological target: T3, GABPA (Homo sapiens, UniProt Q06546 1-454)
T3 sequence: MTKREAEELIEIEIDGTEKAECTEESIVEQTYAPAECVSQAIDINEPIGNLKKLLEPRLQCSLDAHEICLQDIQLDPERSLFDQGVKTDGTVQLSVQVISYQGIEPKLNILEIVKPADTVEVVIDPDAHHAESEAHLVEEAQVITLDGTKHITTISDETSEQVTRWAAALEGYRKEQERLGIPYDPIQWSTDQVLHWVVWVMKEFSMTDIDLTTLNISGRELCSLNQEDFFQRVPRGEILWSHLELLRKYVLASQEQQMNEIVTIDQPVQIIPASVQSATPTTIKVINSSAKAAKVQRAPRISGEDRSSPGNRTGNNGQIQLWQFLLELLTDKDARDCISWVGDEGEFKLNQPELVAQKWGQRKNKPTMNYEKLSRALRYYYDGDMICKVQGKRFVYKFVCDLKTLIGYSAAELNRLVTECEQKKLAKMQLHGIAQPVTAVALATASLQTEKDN
Outline: as §1

[4] = biological target: T4, ERG (Homo sapiens, UniProt P11308 1-479)
T4 sequence: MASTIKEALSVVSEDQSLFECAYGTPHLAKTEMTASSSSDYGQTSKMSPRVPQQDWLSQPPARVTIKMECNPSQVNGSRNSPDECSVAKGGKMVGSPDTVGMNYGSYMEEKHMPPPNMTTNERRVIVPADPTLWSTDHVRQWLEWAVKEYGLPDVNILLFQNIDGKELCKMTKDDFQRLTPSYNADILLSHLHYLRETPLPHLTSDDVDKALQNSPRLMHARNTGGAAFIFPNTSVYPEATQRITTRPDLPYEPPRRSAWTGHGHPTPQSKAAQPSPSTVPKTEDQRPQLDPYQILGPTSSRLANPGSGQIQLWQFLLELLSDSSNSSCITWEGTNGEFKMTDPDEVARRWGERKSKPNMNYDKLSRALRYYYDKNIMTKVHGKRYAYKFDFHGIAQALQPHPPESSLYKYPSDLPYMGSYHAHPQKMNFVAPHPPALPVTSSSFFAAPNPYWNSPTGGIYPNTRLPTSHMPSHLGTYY
Outline: as §1

[5] = biological target: ELF1 (Homo sapiens, UniProt P32519 1-619)
Sequence of ELF1 (P32519 whole entry): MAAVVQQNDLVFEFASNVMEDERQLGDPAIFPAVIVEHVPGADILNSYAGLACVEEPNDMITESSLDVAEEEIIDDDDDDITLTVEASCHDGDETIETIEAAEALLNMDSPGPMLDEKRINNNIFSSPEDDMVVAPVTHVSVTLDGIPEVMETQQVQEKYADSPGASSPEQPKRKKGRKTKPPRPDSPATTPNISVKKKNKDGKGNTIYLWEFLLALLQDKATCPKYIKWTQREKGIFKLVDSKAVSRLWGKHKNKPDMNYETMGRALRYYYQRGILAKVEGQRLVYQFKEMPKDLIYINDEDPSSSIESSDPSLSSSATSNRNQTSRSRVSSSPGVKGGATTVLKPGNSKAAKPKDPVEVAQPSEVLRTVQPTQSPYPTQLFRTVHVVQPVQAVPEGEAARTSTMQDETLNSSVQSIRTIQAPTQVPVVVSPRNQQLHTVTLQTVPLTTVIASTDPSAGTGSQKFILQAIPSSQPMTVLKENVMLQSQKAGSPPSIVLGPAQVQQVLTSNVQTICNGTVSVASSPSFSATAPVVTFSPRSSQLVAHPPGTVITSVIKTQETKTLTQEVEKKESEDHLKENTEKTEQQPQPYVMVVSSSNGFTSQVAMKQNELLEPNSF
Outline: as §1

[6] = biological target: T5, EHF (Homo sapiens, UniProt Q9NZC4 1-300)
T5 sequence: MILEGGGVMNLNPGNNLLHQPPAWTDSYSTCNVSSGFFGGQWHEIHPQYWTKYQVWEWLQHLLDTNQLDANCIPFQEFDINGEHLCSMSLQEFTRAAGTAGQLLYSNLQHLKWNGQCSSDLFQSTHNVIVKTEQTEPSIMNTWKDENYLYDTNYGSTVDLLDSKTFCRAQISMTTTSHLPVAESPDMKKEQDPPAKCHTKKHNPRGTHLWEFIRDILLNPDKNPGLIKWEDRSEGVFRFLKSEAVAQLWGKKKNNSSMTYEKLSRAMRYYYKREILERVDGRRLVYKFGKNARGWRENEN
Outline: as §1

[7] = biological target: SPI1 (Homo sapiens, UniProt P17947 1-270)
Outline: as §1

[8] = biological target: SPIB (Homo sapiens, UniProt Q01892 1-262)
Sequence of SPIB (Q01892 whole entry): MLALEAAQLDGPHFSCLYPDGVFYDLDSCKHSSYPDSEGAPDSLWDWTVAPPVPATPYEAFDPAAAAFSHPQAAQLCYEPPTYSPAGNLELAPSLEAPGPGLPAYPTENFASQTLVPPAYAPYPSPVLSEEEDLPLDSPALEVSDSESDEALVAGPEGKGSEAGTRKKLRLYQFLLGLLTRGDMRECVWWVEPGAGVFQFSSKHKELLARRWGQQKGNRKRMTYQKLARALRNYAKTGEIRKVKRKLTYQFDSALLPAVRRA
Outline: as §1

[9] = biological target: T6, ELK3 (Homo sapiens, UniProt P41970 1-407)
T6 sequence: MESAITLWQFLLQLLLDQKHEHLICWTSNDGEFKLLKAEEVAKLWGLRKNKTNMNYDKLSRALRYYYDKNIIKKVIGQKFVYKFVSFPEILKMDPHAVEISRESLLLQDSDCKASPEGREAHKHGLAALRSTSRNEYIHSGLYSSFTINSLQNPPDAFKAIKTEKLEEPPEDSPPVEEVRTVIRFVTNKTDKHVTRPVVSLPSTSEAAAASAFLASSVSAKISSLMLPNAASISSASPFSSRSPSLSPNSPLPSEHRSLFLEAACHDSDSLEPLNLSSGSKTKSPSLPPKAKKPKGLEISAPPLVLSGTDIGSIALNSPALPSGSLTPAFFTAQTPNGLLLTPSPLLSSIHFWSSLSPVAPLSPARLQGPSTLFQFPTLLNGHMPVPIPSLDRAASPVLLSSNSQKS
Outline: as §1

Sequence	binding signal [1]	binding signal [2]	binding signal [3]	binding signal [4]	binding signal [5]	binding signal [6]	binding signal [7]	binding signal [8]	binding signal [9]
CTGTAT	1.35 fold enrichment (6-mer frequency, TF over GST control)	1.28 fold enrichment (6-mer frequency, TF over GST control)	1.31 fold enrichment (6-mer frequency, TF over GST control)	1.18 fold enrichment (6-mer frequency, TF over GST control)	1.24 fold enrichment (6-mer frequency, TF over GST control)	1.3 fold enrichment (6-mer frequency, TF over GST control)	1.23 fold enrichment (6-mer frequency, TF over GST control)	1.31 fold enrichment (6-mer frequency, TF over GST control)	1.31 fold enrichment (6-mer frequency, TF over GST control)
TCCATT	1.34 fold enrichment (6-mer frequency, TF over GST control)	1.16 fold enrichment (6-mer frequency, TF over GST control)	1.3 fold enrichment (6-mer frequency, TF over GST control)	1.31 fold enrichment (6-mer frequency, TF over GST control)	1.26 fold enrichment (6-mer frequency, TF over GST control)	1.27 fold enrichment (6-mer frequency, TF over GST control)	1.33 fold enrichment (6-mer frequency, TF over GST control)	1.39 fold enrichment (6-mer frequency, TF over GST control)	1.26 fold enrichment (6-mer frequency, TF over GST control)
ACTATG	1.23 fold enrichment (6-mer frequency, TF over GST control)	1.28 fold enrichment (6-mer frequency, TF over GST control)	1.37 fold enrichment (6-mer frequency, TF over GST control)	1.19 fold enrichment (6-mer frequency, TF over GST control)	1.21 fold enrichment (6-mer frequency, TF over GST control)	1.25 fold enrichment (6-mer frequency, TF over GST control)	1.14 fold enrichment (6-mer frequency, TF over GST control)	1.31 fold enrichment (6-mer frequency, TF over GST control)	1.2 fold enrichment (6-mer frequency, TF over GST control)
TCGATC	1.31 fold enrichment (6-mer frequency, TF over GST control)	1.08 fold enrichment (6-mer frequency, TF over GST control)	1.14 fold enrichment (6-mer frequency, TF over GST control)	1.18 fold enrichment (6-mer frequency, TF over GST control)	1.27 fold enrichment (6-mer frequency, TF over GST control)	1.16 fold enrichment (6-mer frequency, TF over GST control)	1.11 fold enrichment (6-mer frequency, TF over GST control)	1.25 fold enrichment (6-mer frequency, TF over GST control)	1.27 fold enrichment (6-mer frequency, TF over GST control)
ATTGAC	1.18 fold enrichment (6-mer frequency, TF over GST control)	1.21 fold enrichment (6-mer frequency, TF over GST control)	1.22 fold enrichment (6-mer frequency, TF over GST control)	1.19 fold enrichment (6-mer frequency, TF over GST control)	1.19 fold enrichment (6-mer frequency, TF over GST control)	1.22 fold enrichment (6-mer frequency, TF over GST control)	1.14 fold enrichment (6-mer frequency, TF over GST control)	1.2 fold enrichment (6-mer frequency, TF over GST control)	1.16 fold enrichment (6-mer frequency, TF over GST control)
TTTGAA	1.22 fold enrichment (6-mer frequency, TF over GST control)	1.09 fold enrichment (6-mer frequency, TF over GST control)	1.2 fold enrichment (6-mer frequency, TF over GST control)	1.21 fold enrichment (6-mer frequency, TF over GST control)	1.23 fold enrichment (6-mer frequency, TF over GST control)	1.24 fold enrichment (6-mer frequency, TF over GST control)	1.2 fold enrichment (6-mer frequency, TF over GST control)	1.2 fold enrichment (6-mer frequency, TF over GST control)	1.17 fold enrichment (6-mer frequency, TF over GST control)
GACTTC	2.39 fold enrichment (6-mer frequency, TF over GST control)	2.65 fold enrichment (6-mer frequency, TF over GST control)	2.3 fold enrichment (6-mer frequency, TF over GST control)	2.84 fold enrichment (6-mer frequency, TF over GST control)	2.36 fold enrichment (6-mer frequency, TF over GST control)	2.51 fold enrichment (6-mer frequency, TF over GST control)	3.04 fold enrichment (6-mer frequency, TF over GST control)	2.51 fold enrichment (6-mer frequency, TF over GST control)	2.61 fold enrichment (6-mer frequency, TF over GST control)
CGTAAT	1.19 fold enrichment (6-mer frequency, TF over GST control)	1.14 fold enrichment (6-mer frequency, TF over GST control)	1.13 fold enrichment (6-mer frequency, TF over GST control)	1.19 fold enrichment (6-mer frequency, TF over GST control)	1.18 fold enrichment (6-mer frequency, TF over GST control)	1.13 fold enrichment (6-mer frequency, TF over GST control)	1.16 fold enrichment (6-mer frequency, TF over GST control)	1.19 fold enrichment (6-mer frequency, TF over GST control)	1.04 fold enrichment (6-mer frequency, TF over GST control)
